# Columns and labels:
# Assay in all cases: protein binding microarray; high values mean tight binding
# Details in all cases: dsDNA, one strand shown
# RELARELA (p65 homodimer) = RELARELA (p65 homodimer) (Homo sapiens, UniProt Q04206 1-307)
# p50p50 homodimer = p50p50 homodimer (Homo sapiens, UniProt P19838 7-356)
# p52p52 homodimer = biological target: T1, p52p52 homodimer (Homo sapiens, UniProt Q00653 4-332)
# T1 sequence: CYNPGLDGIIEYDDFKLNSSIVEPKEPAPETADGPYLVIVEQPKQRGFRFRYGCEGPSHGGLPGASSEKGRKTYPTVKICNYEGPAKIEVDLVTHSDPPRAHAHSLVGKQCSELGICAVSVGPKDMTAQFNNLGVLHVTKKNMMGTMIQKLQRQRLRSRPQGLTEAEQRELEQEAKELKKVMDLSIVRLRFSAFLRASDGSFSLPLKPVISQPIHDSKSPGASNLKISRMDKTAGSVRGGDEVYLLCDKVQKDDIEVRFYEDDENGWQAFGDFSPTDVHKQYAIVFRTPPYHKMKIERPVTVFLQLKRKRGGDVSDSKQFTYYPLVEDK
# [1] = biological target: RELA (p65) subunit of heterodimer;p50 subunit (Homo sapiens;Homo sapiens, UniProt Q04206;P19838 1-307;7-356)
# Sequence of RELA (p65) subunit of heterodimer;p50 subunit (Q04206 1-307, chain 1 of 2): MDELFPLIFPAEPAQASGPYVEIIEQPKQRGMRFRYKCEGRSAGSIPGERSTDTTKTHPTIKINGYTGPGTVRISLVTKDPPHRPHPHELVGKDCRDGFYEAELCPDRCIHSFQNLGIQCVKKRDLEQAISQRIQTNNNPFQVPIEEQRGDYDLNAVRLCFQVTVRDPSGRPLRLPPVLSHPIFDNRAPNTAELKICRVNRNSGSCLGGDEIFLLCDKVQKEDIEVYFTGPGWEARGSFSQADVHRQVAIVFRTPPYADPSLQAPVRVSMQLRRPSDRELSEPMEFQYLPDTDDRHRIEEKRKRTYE
# Sequence of RELA (p65) subunit of heterodimer;p50 subunit (P19838 7-356, chain 2 of 2): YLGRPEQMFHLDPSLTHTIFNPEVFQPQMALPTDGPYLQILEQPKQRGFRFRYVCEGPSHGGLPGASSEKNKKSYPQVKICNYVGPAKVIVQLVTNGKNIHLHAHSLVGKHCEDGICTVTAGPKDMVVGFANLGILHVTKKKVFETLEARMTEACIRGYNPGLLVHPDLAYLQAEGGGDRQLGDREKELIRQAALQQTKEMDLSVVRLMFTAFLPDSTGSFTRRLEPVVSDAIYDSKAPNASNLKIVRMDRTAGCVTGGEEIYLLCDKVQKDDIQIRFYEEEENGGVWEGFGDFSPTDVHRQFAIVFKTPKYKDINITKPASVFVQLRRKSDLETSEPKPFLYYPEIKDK
# [2] = biological target: RELA (p65) subunit of heterodimer;p52 subunit (Homo sapiens;Homo sapiens, UniProt Q04206;Q00653 1-307;4-332)
# RELB subunit;p50 subunit = RELB subunit;p50 subunit (Homo sapiens;Homo sapiens, UniProt Q01201;P19838 120-401;7-356)
# RELB subunit;p52 subunit = biological target: T2, RELB subunit;p52 subunit (Homo sapiens;Homo sapiens, UniProt Q01201;Q00653 120-401;4-332)
# T2 sequence 1: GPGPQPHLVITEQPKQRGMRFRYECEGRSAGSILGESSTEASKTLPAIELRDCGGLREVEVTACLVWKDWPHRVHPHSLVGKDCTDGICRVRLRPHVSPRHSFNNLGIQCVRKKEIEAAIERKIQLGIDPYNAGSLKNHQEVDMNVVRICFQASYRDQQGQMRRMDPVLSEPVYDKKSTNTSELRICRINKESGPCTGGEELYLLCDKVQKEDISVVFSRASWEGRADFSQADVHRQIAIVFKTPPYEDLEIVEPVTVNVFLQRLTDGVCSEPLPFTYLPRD
# T2 sequence 2: T1 sequence
# [3] = biological target: C-Rel subunit;p50 subunit (Homo sapiens;Homo sapiens, UniProt Q04864;P19838 1-285;7-356)
# [4] = biological target: T3, C-Rel subunit;p52 subunit (Homo sapiens;Homo sapiens, UniProt Q04864;Q00653 1-285;4-332)
# T3 sequence 1: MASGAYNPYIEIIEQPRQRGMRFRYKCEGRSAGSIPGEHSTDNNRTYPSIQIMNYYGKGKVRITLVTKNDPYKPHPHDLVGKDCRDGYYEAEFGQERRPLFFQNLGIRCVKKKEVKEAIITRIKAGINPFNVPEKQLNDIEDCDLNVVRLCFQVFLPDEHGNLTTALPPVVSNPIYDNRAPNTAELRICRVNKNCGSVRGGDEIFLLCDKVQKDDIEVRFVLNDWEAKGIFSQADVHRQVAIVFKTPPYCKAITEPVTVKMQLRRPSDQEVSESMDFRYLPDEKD
# T3 sequence 2: T1 sequence
# Sequence of RELARELA (p65 homodimer) (Q04206 1-307): as the sequence (Q04206 1-307, chain 1 of 2) above
# Sequence of p50p50 homodimer (P19838 7-356): as the sequence (P19838 7-356, chain 2 of 2) above
Sequence,binding signal (RELARELA (p65 homodimer)) [z-score],binding signal (p50p50 homodimer) [z-score],binding signal (p52p52 homodimer) [z-score],binding signal [1] [z-score],binding signal [2] [z-score],binding signal (RELB subunit;p50 subunit) [z-score],binding signal (RELB subunit;p52 subunit) [z-score],binding signal [3] [z-score],binding signal [4] [z-score]
AGAGGGACCCT,-0.966,-0.326,0.216,-0.688,-0.129,-0.226,-0.0964,-0.803,-0.355
AAAGTCATCCC,-0.416,-0.925,-0.412,-1.01,-0.716,-0.587,-0.628,-0.836,-0.699
GAGGATTCCCC,2,1.1,2.67,2.18,2.19,2.43,2.09,1.54,2.11
CAGGACACCCT,-0.817,-1.69,-0.717,-0.865,-0.828,-0.795,-0.656,-1.21,-0.705
AAGAAATTCCC,2.91,1.19,1.64,1.53,1.32,1.27,1.39,1.36,1.67
AGGTGCGTCCT,-0.881,-0.757,-0.281,-0.82,-0.633,-0.695,-0.608,-1.1,-0.46
AGAAGGCCCCT,-0.756,0.412,0.0419,0.306,0.149,0.0369,0.0992,-0.139,0.0154
AAGGATATCCT,-0.125,-1.04,-0.548,-0.853,-0.906,-0.945,-0.859,-1.41,-0.843
GGGAAGCTCCC,1.42,0.219,1.52,1.07,1.16,0.839,0.35,0.354,0.716
GGGGTCTCCCT,0.447,0.727,1.4,1.01,1.15,0.85,1.05,0.709,1.16
CAGGTGTTCCC,0.518,0.0166,0.0698,-0.00537,0.153,-0.0984,-0.0353,0.188,0.359
AAAGAAGTCCT,-0.118,-0.972,-0.456,-0.815,-0.873,-0.926,-0.875,-0.558,-0.645
GGGTAGGCCCC,-0.379,0.314,1.45,0.396,1.04,0.459,0.305,0.392,0.593
GAGATTGCCCC,0.817,0.318,0.0909,0.951,0.468,0.435,0.366,1.1,0.621
CGGAGGTTCCC,1.2,-0.355,-0.258,0.387,-0.0508,-0.291,-0.115,0.126,-0.0163
GAGGTAGTCCC,0.343,0.907,0.506,0.436,0.326,0.57,0.233,0.447,0.318
AAGAGGTTCCT,0.0133,-1.79,-0.462,-0.943,-0.822,-0.701,-0.585,-1.22,-0.637
GAGTAATTCCT,0.42,-1,-0.525,-0.42,-0.441,-0.739,-0.87,-0.18,-0.195
CAATTACCCCT,0.378,1.06,0.863,0.727,1.01,0.941,1.38,0.652,0.899
CAAGAGATCCT,-0.295,-1.92,-0.611,-1.27,-1.22,-0.959,-0.999,-1.42,-1.16
GAGGACGTCCC,0.381,0.144,0.388,0.0977,0.262,0.14,0.0168,0.15,0.205
CGGAGTATCCC,0.97,-0.805,-0.256,0.294,-0.0559,-0.605,-0.711,-0.0452,-0.0756
CGAGAGCCCCT,-0.807,0.741,0.297,0.363,0.418,0.502,0.576,0.0988,0.379
GAAAATCTCCC,1.06,0.914,0.592,0.875,0.8,1.08,0.63,0.573,0.538
AAGGGTGCCCT,-1.07,-1.79,-0.569,-1.02,-0.718,-0.876,-0.74,-1.1,-0.646
GGAGTGGCCCT,-0.154,-1.1,-0.562,-0.155,-0.329,-0.631,-0.334,-0.305,-0.0519
GAGTGACTCCC,-0.623,-0.849,-0.413,-0.796,-0.812,-0.601,-0.827,-0.837,-0.832
CAATATTTCCC,2.26,1.03,0.706,1.27,1.06,0.775,0.965,1.45,1.08
AGAAGCTCCCT,-0.425,0.158,-0.322,-0.103,-0.284,-0.0298,-0.239,-0.54,-0.52
CGAAGCGCCCC,-0.596,-0.188,-0.173,-0.171,-0.0511,0.0336,0.263,-0.144,0.0513
